# Screening results: PubChem, Broad Institute
# ERAP1 inh: inhibitors of human ERAP1 aminopeptidase; Q9NZ08; recombinant ERAP1, Leu-AMC fluorescence, 60 min; inhibition, % at 10.7 µM; 340,000 tested, 0.15% active; AID 652197;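 active means mean replicate inhibition of at least 30%, or all replicates individually reaching that 30% level; inactive means mean below 30% and not every replicate reaching it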;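 further: 0% = neutral control wells and 100% = L-leucinethiol positive control wells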
# DENV2 CPE: protects cells from dengue virus 2 cytopathic effect | CPE inhibition, % at 9.99 µM | 350,000 tested, 1.7% active | DENV2-infected cells, cytopathic effect rescue, plate reader; in the data active means CPE inhibition above about 20%, passing the limit was not always enough; tested in BHK-21 cells;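 further: 0% = median of neutral control wells and 100% = median of positive control wells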
# ERp5 inh: inhibitors of human ERp5 | AID 651711 | inhibition, % at 9.99 µM | Q15084 | 350,000 tested, 0.05% active | ERp5 insulin aggregation, absorbance 650 nm, 90 min;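 active means mean replicate inhibition above about 25%, with every replicate also reaching it, limit read from the data, passing the limit was not always enough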
# MLL AF4-AF9 inh: inhibitors of human MLL-AF4/AF9 interaction | AlphaScreen, biotin-AF4 peptide binding to FLAG-AF9 | inhibition, % at 10 µM | 350,000 tested, 0.47% active | AID 651704;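 active means every replicate reaching a set inhibition limit, whatever the replicate mean, cut at about 25% in these data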;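 further: 0% = plate neutral control median and 100% = total signal loss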
# Target sequence (P42568 whole entry, looked up): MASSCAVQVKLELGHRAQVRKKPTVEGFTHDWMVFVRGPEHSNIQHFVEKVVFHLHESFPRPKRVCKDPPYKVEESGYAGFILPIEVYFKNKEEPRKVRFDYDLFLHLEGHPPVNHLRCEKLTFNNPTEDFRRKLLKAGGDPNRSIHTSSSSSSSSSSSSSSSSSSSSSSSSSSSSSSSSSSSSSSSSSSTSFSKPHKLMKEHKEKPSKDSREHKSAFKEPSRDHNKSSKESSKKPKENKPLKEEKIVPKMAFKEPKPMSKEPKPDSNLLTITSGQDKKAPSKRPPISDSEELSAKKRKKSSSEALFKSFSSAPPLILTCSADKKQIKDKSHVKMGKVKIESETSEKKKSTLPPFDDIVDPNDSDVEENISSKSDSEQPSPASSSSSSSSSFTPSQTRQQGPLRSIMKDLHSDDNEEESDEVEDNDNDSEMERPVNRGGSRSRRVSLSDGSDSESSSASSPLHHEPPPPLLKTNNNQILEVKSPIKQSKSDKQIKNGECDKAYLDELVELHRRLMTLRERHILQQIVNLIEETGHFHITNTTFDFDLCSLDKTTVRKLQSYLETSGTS
# PDI inh: blocks human protein disulfide isomerase activity; PDI insulin aggregation turbidity, A650, 90 min; AID 588391; 350,000 tested, 0.052% active; P07237; inhibition, % at 10 µM;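 active means mean inhibition across replicates of 30% or more, whatever share of single replicates reach that level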
# Starred values were filed as active, the others as inactive; ? = inconclusive; . = no result shown. In the library only some 1.8% were active in any assay of this set; here they are far more common.
SMILES,ERAP1 inh,DENV2 CPE,ERp5 inh,MLL AF4-AF9 inh,PDI inh
Nc1nc2c(ncn2[C@@H]2O[C@H](CNCc3ccc(F)c(N4CCOCC4)c3)[C@@H](O)[C@H]2O)c(=O)[nH]1,-2.2,25.9*,-5.9,3.0,.
O=C(C[C@@H]1C[C@@H]2c3cc(NS(=O)(=O)c4ccc(F)cc4)ccc3O[C@@H]2[C@@H](CO)O1)NCCc1ccccc1,0.2,-1.6,-2.8,0.9,.
C[C@H](CO)N1C[C@H](C)[C@@H](CN(C)C(=O)Cc2ccccc2)OCCCC[C@H](C)Oc2ccc(NS(=O)(=O)c3ccc(F)cc3)cc2C1=O,.,126.1*,.,.,.
Cc1cc(Cl)ccc1OC(C)C(=O)Nc1cccc(S(=O)(=O)N2CCOCC2)c1 (stereo unspecified),-0.5,0.0,-0.1,3.4,-49.4
Cc1ccc(S(=O)(=O)N(C)C[C@@H]2Oc3ccc(NC(=O)c4ccncc4)cc3C(=O)N([C@@H](C)CO)C[C@H]2C)cc1,-2.9,?,0.0,-0.6,.
C[C@H](CO)N1C[C@H](C)[C@@H](CN(C)S(=O)(=O)c2ccccc2)Oc2ccc(NC(=O)Nc3ccc(C(F)(F)F)cc3)cc2CC1=O,-0.2,64.6*,-3.2,0.0,.
O=C(CSc1nnc(-c2ccncc2)o1)Nc1ccccc1Cl,.,.,.,.,-2.7
O=C(C[C@@H]1CC[C@H]2[C@@H](COC[C@@H](O)CN2C(=O)c2ccncc2)O1)NCc1cccc(F)c1,.,11.1,.,.,.
CO[C@H]1CN(C)C(=O)c2ccc(NC(=O)c3ccccc3)cc2OC[C@H](C)N(C(=O)CN(C)C)C[C@H]1C,-6.7,29.5*,13.2,-3.8,.
O=S(=O)(N[C@@H]1CCCN(Cc2ccc(OCCO)cc2)C1)c1cc(C(F)(F)F)ccc1Cl,-3.0,-3.5,-5.9,19.7,.
COc1ccc(S(=O)(=O)N2CCCCN3[C@H](CO)[C@H](c4ccc(-c5cccnc5)cc4)[C@H]3C2)cc1,-3.1,-12.4,-0.7,4.6,.
COc1ccc(-c2csc(N(CCCN(C)C)C(=O)c3ccccc3C)n2)cc1,-3.0,-7.0,2.7,31.0*,5.1
CC(CCc1ccccc1)NCc1ccc(Cl)cc1Cl (stereo unspecified),1.3,4.3,1.6,-1.7,8.2
O=C(Nc1cccc(O)c1)c1cccc(S(=O)(=O)N2CCCC2)c1,.,.,.,.,15.0
O=C(O)c1cc(Nc2cc(Cl)c3nonc3c2[N+](=O)[O-])ccc1O,35.8*,3.5,-0.5,-0.8,-4.1
COCC(=O)Nc1ccc2c(c1)C(=O)N(C)C[C@H](OC)[C@@H](C)CN(Cc1ccccc1)[C@@H](C)CO2,1.9,26.2*,-14.0,4.0,.
CC(=O)NC[C@H]1[C@H](c2ccc(-c3cccnc3)cc2)[C@@H](CO)N1C(=O)C1CC1,-2.2,-2.0,-4.5,-2.0,.
CC(C)(C)NC(=O)c1cccc(NC(=O)c2ccc3c(c2)C(=O)N(C(C)(C)C)C3=O)c1,-2.0,44.0*,3.6,4.7,-7.0
C[C@H](CO)N1C[C@H](C)[C@H](CN(C)CC2CC2)Oc2ccc(NS(=O)(=O)c3ccc(Cl)cc3)cc2C1=O,-1.3,-11.3,-2.1,-8.6,.
COc1ccc(C(C#N)=C2C=C(Cl)C(=NO)C=C2Cl)cc1,0.3,4.7,-8.6,3.9,-4.2
COc1ccc(OC)c(NC(=O)Nc2nc(C(N)c3ccccc3Cl)cs2)c1 (stereo unspecified),-2.3,-7.8,3.2,25.5*,2.8
C[C@@H]1CN([C@H](C)CO)C(=O)c2cccc(NC(=O)Nc3ccc4c(c3)OCO4)c2O[C@H]1CN(C)C(=O)Nc1ccccc1,.,100.0*,.,.,.
CNC[C@H]1Oc2c(NS(=O)(=O)c3ccc(Cl)cc3)cccc2C(=O)N([C@H](C)CO)C[C@H]1C,2.9,79.5*,0.5,-2.1,.
O=C(Oc1ccc(F)c(F)c1)c1ccc2c(=O)n3c(nc2c1)CCC3,4.3,11.1,-2.5,-3.9,0.6
O=C(N/N=C1\CCc2ccccc21)c1ccccc1O,.,.,.,.,5.7
Cc1cc(C)cc(N2CC(c3nc4ccccc4n3C)CC2=O)c1 (stereo unspecified),102.6*,-6.2,-9.2,-2.5,.
O=C(C[C@H]1CC[C@H](NC(=O)NC2CCCCC2)[C@H](CO)O1)NCc1ccc(F)cc1,2.3,3.8,-2.6,-1.5,.
